G9a inh = G9a (human) methyltransferase inhibition; Potency, µM (series often up to 102 µM), for inactives: top-dose activity, negative = inhibition, actives largely listed as inhibitors; hit rate 8.8% among 350,000; G9a H3K9 monomethylation, AlphaScreen, 2 h; further: on the % scale 0 is the no-effect control and ±100 the full control effect; nearly all actives have a fitted effect of over 75% in size
Target sequence (Q96KQ7 913-1193 limits assumed): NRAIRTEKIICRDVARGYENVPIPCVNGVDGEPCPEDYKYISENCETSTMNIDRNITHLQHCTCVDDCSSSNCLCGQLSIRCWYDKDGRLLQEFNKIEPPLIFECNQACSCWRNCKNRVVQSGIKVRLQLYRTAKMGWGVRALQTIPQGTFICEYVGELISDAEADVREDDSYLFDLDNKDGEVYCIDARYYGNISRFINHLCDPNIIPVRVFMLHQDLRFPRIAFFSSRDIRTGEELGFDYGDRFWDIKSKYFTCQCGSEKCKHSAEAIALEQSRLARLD
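Quantitative HTS format: methyltransferase activity on a biotin-tagged H3K9 peptide is measured by AlphaScreen, using a rabbit anti-monomethyl-H3K9 antibody with streptavidin donor and anti-IgG acceptor beads. Final levels are 20 nM enzyme, 500 nM peptide, 20 uM SAM; 2 h RT.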
BAZ2B inh = inhibitors of human BAZ2B bromodomain; Q9UIF8; AlphaScreen BAZ2B-H3K14Ac peptide displacement; Potency, µM (top dose mostly 114 µM), for the others: top-dose activity change, negative = inhibition, usual class: inhibitors; hit rate 4.4% among 360,000; AID 504333; further: on the % scale 0 is the no-effect control and ±100 the full control effect; nearly all actives have a fitted effect of over 60% in size
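In this displacement format the biotinylated H3(5-23) peptide acetylated at Lys14 serves as ligand at 50 nM, with BAZ2B at 50 nM in PBS pH 7.4 containing 0.01% Tween-20. Donor and acceptor beads are 10 ug/mL final.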
JMJD2A Tudor inh = inhibitors of human JMJD2A Tudor domain. O75164. AlphaScreen JMJD2A-Tudor / H3K4me3 peptide binding. Potency, µM (series often up to 114 µM), inactives show at the top dose activity change, negative = inhibition, hits mostly inhibitors. hit rate 4.4% among 390,000; further: on the % scale 0 is the no-effect control and ±100 the full control effect; nearly all actives have a fitted effect of over 50% in size
HP1b binding inh = HP1-beta chromodomain-methylated histone interaction inhibition; P83916; AlphaScreen HP1-beta / biotin-H3K9me3 peptide binding; Potency, µM (titrated, usually from 114 µM), inactives show at the top dose activity change, negative = inhibition, hits mostly inhibitors; hit rate 0.56% among 390,000; further: nearly all actives have a fitted effect of over 70% in size
Target sequence (P83916 whole entry, looked up): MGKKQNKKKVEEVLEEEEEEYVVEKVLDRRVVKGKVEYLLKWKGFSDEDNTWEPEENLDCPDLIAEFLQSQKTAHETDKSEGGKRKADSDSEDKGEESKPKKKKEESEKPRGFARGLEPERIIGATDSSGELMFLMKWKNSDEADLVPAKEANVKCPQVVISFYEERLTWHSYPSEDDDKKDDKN
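HP1-beta protein (50 nM final) preincubated 30 min at room temperature with biotinylated H3(1-18)K9me3 peptide (50 nM) in PBS pH 7.4, 0.01% Tween-20, then compound added for 30 min. AlphaScreen streptavidin donor/nickel chelate acceptor beads (10 ug/mL final), 30 min dark, luminescence read.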
Sfp inh = Sfp phosphopantetheinyl transferase inhibition | Biochemical Sfp PPTase activity, qHTS | Potency, µM, without a hit: largest response in the series, negative = inhibition, actives largely listed as inhibitors | Q9F4F7 | hit rate 3.5% among 310,000;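 further: the enzyme is Sfp with the accession as filed and its product quenches rhodamine fluorescence; 0% = enzyme reaction without inhibitor and -100% = no enzyme wells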
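Compounds were incubated with enzyme (final 15 nM) for 15 min at room temperature before substrate addition started the reaction. Fluorescence at 525 nm excitation, 598 nm emission was recorded immediately and after 30 minutes.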
Starred values were filed as active, the others as inactive; ? = inconclusive; · = not tested or not shown; [ ] = dose if it differs, or a comment. An excerpt weighted towards active compounds, which were near 12% of everything screened. The call rests on the fitted dose curve; in most records, active means well fitted curve in the direction sought with a large enough effect; inconclusive means small, poorly fitted or top-dose-only effect, or another doubt; inactive means no such curve, though single readings can be large; an effect the other way counts as inactive or inconclusive. Potency means the concentration at half of the fitted maximal effect.

SMILES	G9a inh	BAZ2B inh	JMJD2A Tudor inh	HP1b binding inh	Sfp inh
Cc1cc(C(=O)CSc2nnnn2C)c(C)n1-c1ccc2c(c1)OCCO2	?	?	?	-20%	45µM*
CCn1c(C)[n+](CCOC(C)=O)c2cc(Cl)c(Cl)cc21	·	?	-8%	10%	-21%
CN(C1=C(NC(=O)c2ccc(Cl)cc2)C(=O)c2ccccc2C1=O)c1ccccc1	8.9µM*	8.9µM*	4.5µM*	-91%	-4%
COc1ccc(N2CCN(C(c3ccccc3)c3nnnn3Cc3ccc(F)cc3)CC2)cc1 (stereo not given)	22µM*	-50%	?	-22%	13%
C/C(CC1CC(COCCC(C)C)OC1=O)=N\NC(N)=S (stereo not given)	7%[0.501 µM]	?	?	22%	79µM*
Cc1ccc(/C=C/c2ccc(N(C)C)cc2)[n+](C)c1	-48%[2.33 µM]	?	25µM*	6%	?
NC(N)=Nc1ccc(Cl)cc1	·	·	·	·	12%
Cc1ccc2nc(C)c3c(c2c1)OC(C(C)(Cl)Br)C3 (stereo not given)	-8%[12.7 µM]	-39%	-20%	29%	20µM*
CCCCCCCCCCOC(=O)Cn1c(COc2ccccc2C)[n+](C)c2ccccc21	-20%	2%	-32%	20%	45µM*
S=c1[nH]ncn1/N=C/c1cccc(Oc2ccccc2)c1	-123%	-38%	45µM*	?	-20%
COC(=O)c1ccc2c(=O)n(CCCN3CCCC3=O)c(=S)[nH]c2c1	-30%[12.7 µM]	71µM*	?	27%	-15%
O=C1NC(c2ccccn2)Nc2sc3c(c21)CCC3 (stereo not given)	22µM*	?	?	11%	32µM*
Cc1ccc(/C(O)=C2\C(=O)C(=O)N(C)C2c2cccc([N+](=O)[O-])c2)cc1 (stereo not given)	79µM*	-21%	-8%	26%	-10%
CC(=O)Nc1ccc2nc(-c3ccncc3)[nH]c2c1	5%	?	-25%	23%	-1%
Cc1cc(N)nc(SCC(=O)N2C(C)CCCC2C)n1 (stereo not given)	?	-14%	-16%	19%	-4%
CN(C)c1ccc(C(CNS(=O)(=O)c2ccc([N+](=O)[O-])cc2)N2CCCC2)cc1 (stereo not given)	45µM*	6%	45µM*	?	·
COCCCNC(=O)/C(C#N)=C/c1ccc(OCC(=O)O)c(OC)c1	13µM*	20µM*	50µM*	?	9%
CCCCN(CCCNC(=O)c1cc(Nc2ccc(OC)cc2)nc2ccccc12)Cc1ccccc1	4%[59 µM]	·	-18%	6%	·
COc1cc(O)oc1C=Nc1ccc(Cl)cc1	-4%[12.7 µM]	-7%	-12%	43%	0%
O=C(O)CCc1ccc(-c2ccc(Br)cc2)n1-c1cccc(O)c1	45µM*	?	?	?	-7%
OCC[C@@H]1C[C@H](O)[C@@H](O)[C@]2(CCCc3ccccc3O2)O1	-2%	-13%	-22%	21%	11%
CCc1cccc(C)c1Nc1c(-c2ccc(N3CCOCC3)cc2)nc2ncccn12	10µM*	28µM*	40µM*	?	·
COc1cccc(/C(O)=C/C(=O)C(=O)Nc2ccc(S(=O)(=O)NC(C)=O)cc2)c1	10µM*	?	8.9µM*	7%	-16%
COCCNC(=O)c1cn(C(C)c2ccccc2F)nn1 (stereo not given)	-2%[12.7 µM]	-2%	-11%	22%	23%
CC(=O)N1c2ccc(S(=O)(=O)N3CCCCCC3)cc2CC1C(=O)NCc1ccc(Cl)cc1 (stereo not given)	1%[59 µM]	-4%	-16%	3%	·
SMILES	G9a inh	BAZ2B inh	JMJD2A Tudor inh	HP1b binding inh	Sfp inh
Cc1ccc(S(=O)(=O)NCC(=O)OCC(=O)N(Cc2ccccc2)C(C)(C)C)cc1	12%	-2%	-20%	32%	-1%
CCOC(=O)c1c(NC(=O)Cc2cccs2)sc(C)c1C	-15%[12.7 µM]	-34%	-9%	60%	20µM*
COc1ccccc1NS(=O)(=O)c1cc(NC(=O)C(C)(C)C)ccc1N1CCOCC1	7%[0.501 µM]	4%	-6%	22%	·
O=C(c1cn(Cc2ccccc2)nc1-c1cccnc1)N1CCN(Cc2ccccc2)CC1	19%[12.7 µM]	4%	0%	47%	·
O=S(=O)(c1cccc(S(=O)(=O)N2CCC(N3CCCCC3)CC2)c1)N1CCOCC1	13%[59 µM]	9%	·	·	10%
Cc1cccc([C@@H]2C[C@H]3CN(Cc4cccc(Cl)c4)C(=O)[C@]34CCCN24)n1	40µM*	-21%	-2%	18%	-7%
Cc1ccc(C(=O)N2CCSC2=S)cc1	-7%	-32%	-26%	?	15%
Cc1ccc(NC(=O)COC(=O)c2cc(Cl)ccc2[N+](=O)[O-])c(C)c1	?	-6%	-21%[57.1 µM]	30%	-22%
COc1ccccc1CNCC(=O)Nc1ccccc1-n1cccc1	10µM*	50µM*	22µM*	?	?
CCn1c(=O)[nH]c2ccccc2c1=O	11%	1%[57.1 µM]	-5%	36%	9%
CC(=O)Oc1ccc2c(C)cc(=O)oc2c1	0%[59 µM]	8%	12%	38%	18%
O=C(Nc1ccc2c(c1)C(=O)OC2)c1ccccc1Cl	50µM*	22%	-6%	14%	4%
Cc1cc(C)c(NS(=O)(=O)c2ccccc2)c(C)c1NS(=O)(=O)c1ccccc1	·	·	-23%	5%[57 µM]	·
Cc1ccc(C(C)C)cc1S(=O)(=O)Nc1ccncc1	?	-8%	-2%	39%	4%
COc1ccccc1-n1c(CCC(=O)O)ccc1-c1ccccc1	13%	?	-27%	12%	8%
Cc1ccc(/C=C2/CNC/C(=C\c3ccc(C)cc3)C2=O)cc1	·	·	·	·	-5%
C#CCOCCOCCOCCNc1nc(N2CCOCC2)nc(N2CCN(C(=O)[C@H]([C@@H](C)CC)n3cc([C@@H](N)Cc4ccc(O)cc4)nn3)CC2)n1	?	-20%	-24%	30%	11%
Cc1cnc(C(=O)OCC(=O)Nc2oc(-c3ccccc3)c(-c3ccccc3)c2C#N)cn1	50µM*	-57%	56µM*	-11%	17%
CN1CCc2c(sc3c2C(=O)NC(c2ccc(OC(=O)c4ccc(C(C)(C)C)cc4)cc2)N3)C1 (stereo not given)	7.9µM*	-34%	-17%	5%	·
COCCCNC(=O)c1cn(C)c(=O)c2cc(OC)c(OC)cc12	-7%[2.33 µM]	-1%	-12%	7%	11%
CCOc1ccccc1NC(=O)c1c(NC(=O)c2ccccc2C)sc2c1CCC(C)C2 (stereo not given)	14µM*	4%	-12%	15%	·
COc1ccc(CC(=O)NNC(=O)c2cccnc2)cc1OC	0%	?	-3%	39%	4%
Cc1cc(=O)oc2cc(OCC(=O)NCCCn3ccnc3)ccc12	-7%[59 µM]	-19%	9%	25%	11%
CCOc1ccc2c(c1)C(c1cccs1)=NNC(c1cccnc1)=N2	-42%	71µM*	?	-19%	3%
O=C(c1ccc(F)cc1)N1CCCCC(S(=O)(=O)c2ccccc2)C1=O (stereo not given)	?	-1%	-5%	30%	79µM*

Compound activity from PubChem BioAssay.
